These results are taken from PubChem BioAssay (NCATS).

Test [1] has as its target Alpha-galactosidase A (Homo sapiens) (UniProt P06280). Put plainly: Counterscreen for Glucocerebrosidase Inhibitors: qHTS Assay for Human alpha-Galactosidase at pH 4.5 (AID 992). Also: 0% is about no effect. The procedure, abridged:
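Quantitative HTS: compounds tested from 0.7 nM up to 77 uM against 2 nM enzyme with 80 uM 4-MU alpha-D-galactopyranoside. The 20 min room-temperature reaction is stopped with 1M NaOH/1M glycine, pH 10.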

In test [2] the target is alpha-glucosidase (Oryza sativa, rice) (UniProt Q653V4). The test is described as follows: Counterscreen for Glucocerebrosidase Inhibitors: qHTS Assay for Rice alpha-Glucosidase at pH 5.0 (AID 997).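 Also: 0% = full activity with enzyme and -100% = basal without enzyme.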 The procedure, abridged:
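Rice alpha-glucosidase (4 nM final) with 400 uM 4-methylumbelliferyl-alpha-D-glucopyranoside in citrate buffer pH 5.0, 20 min at room temperature, stopped at pH 10; fluorescence 365/440 nm, compounds 0.7 nM–77 uM, AC50 from Hill fits.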

A short description of test [3]: qHTS Assay for Lipid Storage Modulators (AID 1519; calls by dose curve; as to activity change, negative = inhibition: % is scaled to controls: 0 for no effect and ±100 for the full control effect). Conditions: Drosophila S3 cells, BODIPY lipid droplet/cell ratio, laser cytometry, cells loaded with oleic acid. A digest of the protocol: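 Cells seeded at 5,000 per well were treated with compounds over a concentration series and loaded with oleic acid (400 uM, as added). Lipid droplet fluorescence (488 nm excitation, 500-530 nm channel) was read by laser-scanning cytometry and normalized to 20 uM Triacsin C.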
In general terms: In qHTS, concentration-response curves come from the screen itself.

Test [4] can be described thus: Cell Viability - LYMP2-020 (AID 986).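 Also: plate controls were DMSO only for no effect and tetraoctylammonium bromide at 92 µM for full effect; nearly all actives have a fitted effect of over 55% in size.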 A digest of the protocol: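 Human lymphoblastoid LYMP2-020 cells (2500/well) preincubated 5 h at 37 C, then treated 24 h at 37 C. Viability measured as intracellular ATP by CellTiter-Glo luminescence after 30 min at room temperature; AC50 from Hill fits.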
Test [5] can be described thus: Cell Viability - LYMP2-022 (AID 987).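 Also: 0% = DMSO alone and full effect = tetraoctylammonium bromide at 92 µM; nearly all actives have a fitted effect of over 55% in size.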 The procedure, abridged:
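LYMP2-022 lymphoblastoid cells (2500/well, complete medium) were treated with compounds for 24 hours at 37 C; intracellular ATP was then read by CellTiter-Glo luminescence after 30 min at room temperature. AC50 values were derived from Hill-equation fits.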

A short description of test [6]: Cell Viability - LYMP2-024 (AID 988).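 Also: plate controls were DMSO only for no effect and 92 µM tetraoctylammonium bromide for full effect; nearly all actives have a fitted effect of over 60% in size.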 The procedure, abridged: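 Human lymphoblastoid LYMP2-024 cells (2500/well) rested 5 hr, then treated with compound for 24 hr at 37 C in complete medium. Viability was measured as intracellular ATP by CellTiter-Glo luminescence. AC50 values came from Hill-equation fits.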
The nature of test [7]: Cell Viability - LYMP2-026 (AID 989). Also: % is scaled to controls: 0 for no effect and ±100 for the full control effect; nearly all actives have a fitted effect of over 50% in size. A digest of the protocol: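 Human lymphoblastoid LYMP2-026 cells, 2500/well, exposed to compound 24 h at 37 C in complete medium. Viability as intracellular ATP by CellTiter-Glo luminescence; AC50 from Hill fits of qHTS concentration-response.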
The nature of test [8]: Cell Viability - LYMP1-002 - Assay at 24 hr (AID 993). Also: % is scaled to controls: 0 for no effect and ±100 for the full control effect. The procedure, abridged: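 Human lymphoblastoid LYMP1-002 cells (2500/well) treated 24 h at 37 °C; viability as intracellular ATP by CellTiter-Glo luminescence. Tetraoctylammonium bromide as positive control; AC50 from Hill-equation fits of qHTS concentration-response.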
Test [9] is described as follows: Cell Viability - LYMP1-002 - Assay at 40 hr (AID 994).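 Also: 0% = DMSO only and full inhibition = 92 µM tetraoctylammonium bromide; nearly all actives have a fitted effect of over 60% in size.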 A digest of the protocol: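 LYMP1-002 human lymphoblastoid cells (2500/well, complete medium) were treated with compounds for 40 hr at 37 C. Intracellular ATP was measured by CellTiter-Glo luminescence, and AC50 values came from Hill-equation fits of concentration-response data; tetraoctylammonium bromide was the positive control.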

[10] abbreviates: measured here: cell count channel max response.
Where [11] appears, read: measured here: lipid channel max response.

“And” between values parts separate entries of the source, which are not always exact repeats. Identical values can stand only once. Inconclusive results are not listed. The source made the active and inactive calls. Unless noted, calls follow the shape of the dose curve; as a rule, active = well fitted curve in the direction sought with a large enough effect; inconclusive = small, poorly fitted or top-dose-only effect, or another doubt; inactive = no such curve, though single readings can be large; an effect the other way counts as inactive or inconclusive.

Sequence of Alpha-galactosidase A (Homo sapiens) (P06280 whole entry, looked up): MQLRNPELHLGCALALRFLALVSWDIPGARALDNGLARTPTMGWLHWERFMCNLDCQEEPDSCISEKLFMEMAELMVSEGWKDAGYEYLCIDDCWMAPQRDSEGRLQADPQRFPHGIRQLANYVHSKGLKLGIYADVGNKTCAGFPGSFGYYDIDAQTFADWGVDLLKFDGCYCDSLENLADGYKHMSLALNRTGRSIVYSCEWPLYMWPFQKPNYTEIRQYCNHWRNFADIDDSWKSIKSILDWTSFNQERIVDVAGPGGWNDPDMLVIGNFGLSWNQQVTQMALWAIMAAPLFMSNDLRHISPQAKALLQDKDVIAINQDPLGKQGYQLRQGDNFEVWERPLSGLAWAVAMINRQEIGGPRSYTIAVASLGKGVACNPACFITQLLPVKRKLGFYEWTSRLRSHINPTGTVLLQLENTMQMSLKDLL

As for `NCCCCCC(=O)O`, the molecule was classed as inactive in [1] and in [2]. Also, the activity change, negative = inhibition is -1.59% (inactive) in test [3] (at 25.7 µM (top of the series)); 7.83% (inactive) and -0.624% (inactive) in test [3] (at 57.5 µM (top of the series)). In addition, the max response in test [3] (setting [10]) is -1.8% and 21.2% and -62.4%; in test [3] (setting [11]) it was -4.61% and 34.1% and -65.3%.
Consider `Cc1cn([C@H]2C=C[C@@H](CO)O2)c(=O)[nH]c1=O`, for which the molecule was classed as inactive in test [4], in [5], in test [6], in test [7], in test [1] and in test [8]. Besides, the molecule was called inactive in test [2]. For the same molecule, the Potency result in test [9] is “inactive”. Moreover, in test [3] (at 57.5 µM (top of the series)), the activity change, negative = inhibition is 1.52% (inactive). Besides, the max response in [3] (setting [10]) is -10.8%; in test [3] (setting [11]), -8.91%.
For `OCCN1CCN(CCCN2c3ccccc3Sc3ccc(C(F)(F)F)cc32)CC1`, the molecule was classed as inactive in [1] and in [2]. In addition, the activity change, negative = inhibition in [3] (at 25.7 µM (top of the series)) was -3.93% (inactive); in test [3] (at 57.5 µM (top of the series)), 8.5% (inactive) and -2.13% (inactive). For the same molecule, the max response in [3] (setting [10]) was -9.92% and 24.4% and 4.08%; in test [3] (setting [11]), -13.1% and 36.3% and -0.526%.
On to `Nc1ccn([C@H]2CC[C@@H](CO)O2)c(=O)n1`, for which the molecule was called inactive in [4], in test [5], in [6], in test [7], in test [1] and in test [8]. Further, in test [2], the outcome was inactive. Also, in [9], the Potency entry is “inactive”. For the same molecule, the activity change, negative = inhibition in [3] (at 57.5 µM (top of the series)) was 0.404% (inactive) and -0.834% (inactive). Besides, the max response in test [3] (setting [10]) is -7.59% and -3.68%; in test [3] (setting [11]), -4.32% and -4.82%.
Take `Clc1ccccc1C(c1ccccc1)(c1ccccc1)n1ccnc1`: the molecule was classed as inactive in test [1] and in [2]. For the same molecule, the activity change, negative = inhibition in test [3] (at 25.7 µM (top of the series)) was 2.04% (inactive); in test [3] (at 57.5 µM (top of the series)), 9.89% (inactive). In addition, the max response in test [3] (setting [10]) is -13.7% and 9.45%; in test [3] (setting [11]) it was -11.4% and 22.8%.
As for `CS(=O)(=O)Nc1ccc([N+](=O)[O-])cc1Oc1ccccc1`, the result in test [1] and in test [2] was inactive. For the same molecule, the values for the activity change, negative = inhibition in [3] (at 25.7 µM (top of the series)) and in test [3] (at 57.5 µM (top of the series)) were -1.76% (inactive) and 14.1% (inactive), respectively. Further, the max response in test [3] (setting [10]) was 3.21% and 14.6%; in test [3] (setting [11]) it was 2.41% and 33.1%.
For the molecule `CN(C)CCCN1c2ccccc2CCc2ccc(Cl)cc21`, the molecule was classed as inactive in [1] and in [2]. Moreover, the activity change, negative = inhibition in test [3] (at 25.7 µM (top of the series)) is -2.54% (inactive); in test [3] (at 57.5 µM (top of the series)), 1.94% (inactive). Also, the max response in [3] (setting [10]) was -4.06% and 0.0678%; in test [3] (setting [11]) it was -5.65% and 2.74%.
For `Cn1c(=O)c2c(ncn2C)n(C)c1=O`, the outcome in [4], in test [5], in [6], in test [7], in test [1] and in test [8] was inactive. In addition, the call in [2] was inactive. Also, in test [9], the Potency result is “inactive”. Moreover, the activity change, negative = inhibition in [3] (at 57.5 µM (top of the series)) is 9.95% (inactive) and -17.6% (inactive). Further, the max response in test [3] (setting [10]) is 6.09% and -15.3%; in test [3] (setting [11]), 17.2% and -15.6%.
Turning to `CN1CCC(=C2c3ccccc3CC(=O)c3sccc32)CC1`, the molecule was classed as inactive in [1] and in test [2]. For the same molecule, the activity change, negative = inhibition is -3.11% (inactive) in [3] (at 25.7 µM (top of the series)) and 1.94% (inactive) in test [3] (at 57.5 µM (top of the series)). Moreover, the max response was 0.637% and -29.8% in [3] (setting [10]); -3.73% and -28.3% in test [3] (setting [11]).
As for `CN(C)CCC=C1c2ccccc2C=Cc2ccccc21`, the call in [1] and in [2] was inactive. Further, the activity change, negative = inhibition is -1.76% (inactive) in test [3] (at 25.7 µM (top of the series)) and 0.751% (inactive) in test [3] (at 57.5 µM (top of the series)). Further, the max response in test [3] (setting [10]) was -6.8% and 1.02%; in test [3] (setting [11]), -7.37% and 4.03%.
